Assay results reported in PubChem BioAssay (Tox21).
Values joined by “and” are separate entries in the source; they are usually repeats but may differ in a detail not shown here. Equal values may be shown once. Inconclusive results are not listed. Where a structure was tested more than once in an assay, its records may differ in their call. Active and inactive are the calls of the source. Unless noted, the call rests on the fitted dose curve; in most records, active means well fitted curve in the direction sought with a large enough effect in the repeat runs; inconclusive means weak or mixed curves; inactive means no such curve, though single readings can be large; an effect the other way counts as inactive or inconclusive.

Key:
[1] = biological target: Retinoic acid receptor RXR-alpha (Homo sapiens) (UniProt P19793); assay: qHTS assay to identify small molecule agonists of the RXR signaling pathway (AID 1159527; calls by dose curve; further: nearly all actives have a fitted effect of over 35% in size; further: potency means the concentration at half of the fitted maximal effect)
Method in brief: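 Reporter activation is measured as beta-lactamase activity via FRET substrate cleavage (emission 460/530 nm) in HEK 293T cells expressing an RXR-alpha-driven bla construct, following 16 hr compound exposure at 37 C.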

[2] = qHTS assay to identify small molecule agonists of the RXR signaling pathway - cell viability counter screen (AID 1159529); further: series mostly up to about 77 µM; nearly all actives have a fitted effect of over 50% in size
Method in brief: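 Tox21 10K compounds were tested for cytotoxicity against GeneBLAzer RXR-alpha HEK 293T cells grown in 2% charcoal-stripped FBS. Exposure lasted 16 hr at 37 C, 5% CO2; viability read by CellTiter-Glo luminescence.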

[3] = qHTS assay to identify small molecule antagonists of the retinoid acid receptor (RAR) signaling pathway - cell viability counter screen (AID 1159551); further: nearly all actives have a fitted effect of over 35% in size
Method in brief: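 C3RL4 RARE-luciferase line; cpds + retinol 1 uM final, 6 h, 37 C/5% CO2; CellTiter-Glo ATP luminescence, 30 min RT.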

[4] = qHTS assay to identify small molecule antagonists of the retinoic acid receptor (RAR) signaling pathway (AID 1159552; further: nearly all actives have a fitted effect of over 50% in size; further: potency means the concentration at half of the fitted maximal effect)
Method in brief: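 Overnight-plated C3RL4 reporter cells get compound, then retinol to 1 uM final; plates sit 6 hr at 37 C, 5% CO2. A luciferase reagent is added and light output recorded after 30 min at room temperature.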

[5] = qHTS assay to identify small molecule agonists of the retinoic acid receptor (RAR) signaling pathway (AID 1159553)
Method in brief: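 RARE-luc C3RL4 cells; overnight attachment 37 C/5% CO2; compound (DMSO) 6 hr; luciferase reagent, 30 min RT; luminescence read-out.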

[6] = qHTS assay to identify small molecule antagonists of the estrogen related receptor (ERR) signaling pathway from Tox21 library - cell viability counter screen (AID 1224834); further: nearly all actives have a fitted effect of over 30% in size; further: potency means the concentration at half of the fitted maximal effect
Method in brief: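 Multiplexed viability counter screen in ERR cells: 17.5 h compound exposure at 37 C, CellTiter-Fluor added, 30 min at 37 C/5% CO2, fluorescence read.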

[7] = biological target: Luciferin 4-monooxygenase (Photinus pyralis) (UniProt P08659); assay: qHTS assay to identify small molecule inhibitors of firefly luciferase (AID 1224835); further: nearly all actives have a fitted effect of over 25% in size; further: potency means the concentration at half of the fitted maximal effect
Method in brief: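 Biochemical qHTS: compounds run as interplate titrations against purified firefly enzyme, with D-luciferin and ATP each at its KM concentration. Light output recorded by CCD imaging.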

[8] = qHTS assay to identify small molecule agonists of the constitutive androstane receptor (CAR) signaling pathway - cell viability counter screen (AID 1224836); further: series mostly up to about 92 µM; nearly all actives have a fitted effect of over 45% in size
Method in brief: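 Fluorescence from CellTiter-Fluor indicates live cells after 23 h exposure. The human hepatoma line expresses hCAR and a CYP2B6-2.2kb reporter. Incubation medium contains 0.75 uM PK11195 (final).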

[9] = qHTS assay to identify small molecule antagonists of the constitutive androstane receptor (CAR) signaling pathway - cell viability counter screen (AID 1224837); further: series mostly up to about 92 µM; nearly all actives have a fitted effect of over 45% in size
Method in brief: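 Read-out: CellTiter-Fluor fluorescence after 23 hr at 37 C/5% CO2. Cells: HepG2 double-stable for hCAR and CYP2B6-2.2kb. Compounds tested at 15 concentrations in the presence of CITCO, final concentration 50 nM.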

[10] = biological target: Nuclear receptor subfamily 1 group I member 3 (Homo sapiens) (UniProt Q14994); assay: qHTS assay to identify small molecule antagonists of the constitutive androstane receptor (CAR) signaling pathway (AID 1224838);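 further: HepG2 cells stably expressing hCAR with CYP2B6 luciferase reporter stimulated by CITCO; nearly all actives have a fitted effect of over 40% in size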
Method in brief: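 Read-out: ONE-Glo luciferase luminescence after 30 min at room temperature. HepG2-CYP2B6-hCAR double-stable cells, compounds in 15-point titration plus 50 nM CITCO final, 24 h at 37 C/5% CO2.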

[11] = biological target: Nuclear receptor subfamily 1 group I member 3 (Homo sapiens) (UniProt Q14994); assay: qHTS assay to identify small molecule agonists of the constitutive androstane receptor (CAR) signaling pathway (AID 1224839); further: nearly all actives have a fitted effect of over 15% in size; further: potency means the concentration at half of the fitted maximal effect
Method in brief: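 Stable hCAR/CYP2B6-2.2kb HepG2 line in DMEM with 10% FBS; compounds (15 concentrations) and 0.75 uM PK11195 final, 24 h at 37 C/5% CO2, then ONE-Glo luminescence after 30 min.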

[12] = qHTS assay to identify small molecule antagonists of the estrogen related receptor signaling pathway with the pleiotropic PPARgamma coactivator (PGC) from Tox21 10K library - cell viability counter screen (AID 1224840; active means well fitted cell-killing curve with a large enough effect in the repeat runs, not every such curve was filed as active; further: nearly all actives have a fitted effect of over 40% in size; further: potency means the concentration at half of the fitted maximal effect)
Method in brief: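 Fluorescence read-out of CellTiter-Fluor viability reagent, added after cells had been exposed to compound in DMSO for 17.5 h at 37 C; 30 min development at 37 C/5% CO2. Cells: PGC/ERR line, 2,000/well.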

[13] = qHTS assay to identify small molecule antagonists of the estrogen related receptor signaling pathway with the pleiotropic PPARgamma coactivator (PGC) from Tox21 10K library (AID 1224841; call rule not given here; further: series mostly up to about 92 µM; actives are mostly falling curves and most rising ones were filed inactive; nearly all actives have a fitted effect of over 50% in size)
Method in brief: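 Luminescence read-out (One-Glo luciferase reagent, 30 min at room temperature) from PGC/ERR cells exposed to DMSO-dissolved test compounds for 18 h at 37 C; cells, 2,000 per well, had been preincubated 6 h before compound transfer.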

[14] = qHTS assay to identify small molecule agonists of the estrogen related receptor signaling pathway with the pleiotropic PPARgamma coactivator (PGC) from Tox21 10K library (AID 1224842); further: nearly all actives have a fitted effect of over 15% in size
Method in brief: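 PGC/ERR reporter cell line, 2,000 cells per well, incubated 6 h at 37 C before 23 nL compound in DMSO was added. After 18 h at 37 C, One-Glo luminescence read following 30 min at room temperature.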

[15] = qHTS assay to identify small molecule antagonists of the estrogen related receptor (ERR) signaling pathway - cell viability counter screen (AID 1224818); further: series mostly up to about 46 µM
Method in brief: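 Fluorescence from CellTiter-Fluor, read 30 min after reagent addition at 37 C, measured viability of ERR cells exposed to compounds for 17.5 h. Cells had settled 6 h before dosing.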

[16] = qHTS assay to identify small molecule antagonists of the estrogen related receptor (ERR) signaling pathway (AID 1224819;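 further: luminescence from an ERR-driven luciferase reporter measured with One-Glo reagent; series mostly up to about 46 µM; nearly all actives have a fitted effect of over 50% in size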)
Method in brief: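 Luminescence readout (One-Glo, 30 min, RT) of ERR cell line after 18 h compound exposure at 37 C; cells seeded 2,000/well, pre-incubated 6 h, compounds pinned from DMSO stocks.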

[17] = qHTS assay to identify small molecule agonists of the estrogen related receptor (ERR) signaling pathway (AID 1224820)
Method in brief: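 Following a 6 h settling period, 2,000 ERR cells per well receive DMSO-dissolved compounds by pin tool and incubate 18 h at 37 C; agonist activity is scored from One-Glo luminescence read 30 min post-addition.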

[18] = system: estrogen-related receptor alpha (ERRalpha) with PGC-1alpha coactivator, human; assay: qHTS assay to identify small molecule antagonists of the estrogen related receptor signaling pathway with the pleiotropic PPARgamma coactivator (PGC) (AID 1224821; calls by dose curve)
Method in brief: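 Screening used NTP's PGC/ERR cells, dosed via pin tool with compound in DMSO alongside positive and negative controls. After 18 h at 37 C, One-Glo reagent sat 30 min at room temperature before luminescence detection.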

[19] = qHTS assay to identify small molecule antagonists of the estrogen related receptor signaling pathway with the pleiotropic PPARgamma coactivator (PGC) cell viability counter screen (AID 1224822; further: series mostly up to about 46 µM)
Method in brief: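 Fluorescence read-out of CellTiter-Fluor after 30 min at 37 C; PGC/ERR cells, 2,000 per well, had been exposed to DMSO-dissolved compounds for 17.5 h following a 6 h pre-incubation.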

[20] = qHTS assay to identify small molecule agonists of the estrogen related receptor signaling pathway with the pleiotropic PPARgamma coactivator (PGC) (AID 1224823)
Method in brief: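 In this quantitative high-throughput screen, an 18 h, 37 C treatment of PGC/ERR cells with compounds in DMSO preceded a One-Glo luminescence read taken after 30 min at room temperature.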

Measured: Potency

Sequence of Luciferin 4-monooxygenase (Photinus pyralis) (P08659 whole entry, looked up): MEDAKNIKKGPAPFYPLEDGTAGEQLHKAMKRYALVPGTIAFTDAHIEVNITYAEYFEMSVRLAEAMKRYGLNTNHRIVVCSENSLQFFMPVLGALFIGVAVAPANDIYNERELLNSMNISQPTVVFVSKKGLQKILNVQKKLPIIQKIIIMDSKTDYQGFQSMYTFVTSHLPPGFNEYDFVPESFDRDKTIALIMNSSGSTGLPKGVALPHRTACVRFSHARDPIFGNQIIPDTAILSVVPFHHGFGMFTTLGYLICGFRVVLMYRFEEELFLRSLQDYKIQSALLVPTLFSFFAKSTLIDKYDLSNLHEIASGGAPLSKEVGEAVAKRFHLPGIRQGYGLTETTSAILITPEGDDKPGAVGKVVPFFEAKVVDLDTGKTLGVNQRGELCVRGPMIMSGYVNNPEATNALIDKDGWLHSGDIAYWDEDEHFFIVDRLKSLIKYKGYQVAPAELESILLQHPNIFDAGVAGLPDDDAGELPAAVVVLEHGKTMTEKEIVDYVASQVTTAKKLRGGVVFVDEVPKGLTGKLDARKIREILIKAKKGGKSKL
Sequence of Retinoic acid receptor RXR-alpha (Homo sapiens) (P19793 whole entry, looked up): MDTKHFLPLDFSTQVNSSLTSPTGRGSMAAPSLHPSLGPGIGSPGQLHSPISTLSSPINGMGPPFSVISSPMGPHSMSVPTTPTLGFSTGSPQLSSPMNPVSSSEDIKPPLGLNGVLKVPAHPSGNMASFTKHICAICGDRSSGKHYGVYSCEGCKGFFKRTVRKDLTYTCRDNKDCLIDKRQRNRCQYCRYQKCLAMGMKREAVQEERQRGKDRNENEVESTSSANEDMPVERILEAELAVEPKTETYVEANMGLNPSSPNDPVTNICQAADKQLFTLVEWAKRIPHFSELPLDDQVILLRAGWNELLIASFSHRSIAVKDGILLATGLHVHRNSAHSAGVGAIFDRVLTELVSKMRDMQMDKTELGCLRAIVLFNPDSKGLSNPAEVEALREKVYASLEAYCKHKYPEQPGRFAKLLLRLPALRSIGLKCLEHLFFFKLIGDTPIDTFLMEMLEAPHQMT
Sequence of Nuclear receptor subfamily 1 group I member 3 (Homo sapiens) (Q14994 whole entry, looked up): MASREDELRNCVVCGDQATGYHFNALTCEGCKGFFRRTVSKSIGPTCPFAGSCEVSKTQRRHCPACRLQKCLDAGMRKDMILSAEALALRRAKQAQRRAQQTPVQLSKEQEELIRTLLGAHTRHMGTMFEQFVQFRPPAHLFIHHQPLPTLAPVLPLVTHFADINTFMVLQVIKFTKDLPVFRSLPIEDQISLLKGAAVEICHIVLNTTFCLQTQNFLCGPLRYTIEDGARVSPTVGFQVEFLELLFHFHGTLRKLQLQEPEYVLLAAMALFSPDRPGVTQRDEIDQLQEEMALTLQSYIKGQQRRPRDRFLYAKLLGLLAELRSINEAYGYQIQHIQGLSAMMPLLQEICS

CCOc1ccc(N)cc1
inactive: [2] | [3] | [4] | [5] | [6] | [8] | [9] | [10] | [11] | [12] | [13] | [14]
11 µM (active) and inactive: [1]
inactive and 79.6 µM (active): [7]

CSc1nnc(C(C)(C)C)c(=O)n1N
inactive: [1] | [2] | [3] | [4] | [5] | [6] | [7] | [8] | [9] | [10] | [11] | [12]

COc1cc(-c2ccc(N)c(OC)c2)ccc1N
inactive and 58.3 µM (active): [4]
inactive: [1] | [2] | [3] | [5] | [8] | [9] | [10] | [13] | [14]
active: [6] 52 µM | [11] 54.7 µM and 58.3 µM
31.8 µM (active) and inactive: [7]
inactive and 29.2 µM (active): [12]

OC[C@@H](O)[C@H]1O[C@@H]2O[C@H](C(Cl)(Cl)Cl)O[C@@H]2[C@H]1O
inactive: [1] | [2] | [3] | [4] | [5] | [6] | [7] | [8] | [9] | [10] | [11] | [12] | [13] | [14]

CN(C)C(=O)Cl
inactive: [1] | [2] | [3] | [4] | [5] | [6] | [7] | [8] | [9] | [10] | [11] | [12] | [13] | [14]

Cl/C=C/Cl
inactive: [1] | [2] | [3] | [4] | [5] | [6] | [7] | [8] | [9] | [12]

[N-]=[N+]=CC(=O)OC[C@H](N)C(=O)O
inactive: [1] | [2] | [3] | [4] | [5] | [6] | [7] | [8] | [9] | [12] | [13] | [14]

OCCCCO
inactive: [1] | [2] | [3] | [4] | [5] | [6] | [8] | [9] | [10] | [11] | [12] | [13] | [14]

Cc1ccc(O)c(C)c1
inactive: [1] | [2] | [3] | [4] | [5] | [6] | [7] | [8] | [9] | [12] | [13] | [14]

COS(=O)(=O)OC
inactive: [1] | [2] | [3] | [4] | [5] | [6] | [7] | [8] | [9] | [12]

C=CC(=O)OCC(CC)CCCC (stereo not given)
inactive: [1] | [2] | [3] | [4] | [5] | [6] | [8] | [9] | [10] | [11] | [12] | [13] | [14]

CNCC(O)c1ccc(O)cc1 (stereo not given)
inactive: [1] | [2] | [3] | [5] | [15] | [16] | [17] | [18] | [19] | [20] | [6] | [7] | [8] | [9] | [10] | [11] | [12] | [13] | [14]

Oc1c(Br)cc(Br)cc1Br
inactive: [1] | [2] | [3] | [4] | [5] | [6] | [7] | [8] | [9] | [10] | [11] | [12]

O=C(O)Cc1ccccc1
inactive: [1] | [2] | [3] | [4] | [5] | [6] | [7] | [8] | [9] | [10] | [11] | [12] | [13] | [14]

C=CCN=C=S
inactive: [1] | [2] | [3] | [4] | [5] | [6] | [7] | [8] | [9] | [10] | [11] | [12] | [13] | [14]

CNC(=O)Oc1cccc2ccccc12
61.1 µM (active) and inactive: [11]
inactive: [1] | [2] | [3] | [4] | [5] | [6] | [7] | [8] | [9] | [10] | [12]

Cc1cccc(N)c1C
11.4 µM (active) and inactive: [1]
inactive and 61.1 µM (active): [11]
inactive: [2] | [3] | [4] | [5] | [6] | [7] | [8] | [9] | [10] | [12]

CC(=O)C1CCOC1=O (stereo not given)
inactive: [1] | [2] | [3] | [4] | [5] | [6] | [7] | [8] | [9] | [12]

COC(C)(C)CCCC(C)C/C=C/C(C)=C/C(=O)OC(C)C (stereo not given)
inactive: [1] | [2] | [3] | [4] | [5] | [6] | [7] | [8] | [9] | [10] | [11] | [12] | [13] | [14]
